About 79,000 compounds went through this panel and 15% of them were active in at least one assay; those are over-represented in the sample as a whole. A number with no mark means an inactive call. Active and inactive are the calls of the source. Cut-off read from the data, not from the text of the source: active = growth inhibition above about 70%; inactive = the rest.

Assay [1] in a line: NCI Yeast Anticancer Drug Screen. Data for the rad50 strain (AID 155).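 Note: 0% = growth of vehicle-only cultures of the same strain.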 Particulars: S. cerevisiae rad50 strain growth inhibition; at 50.0 µM; stronger effect = higher value. In outline: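 Readout: growth inhibition relative to vehicle-treated cultures. Compound exposure was carried out in a genetically defined yeast strain deficient in DNA damage repair.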
The nature of assay [2]: NCI Yeast Anticancer Drug Screen. Data for the mec2-1 strain (AID 157). To be noted: S. cerevisiae mec2-1 strain, at 50.0 µM, stronger effect = higher value. The gist of the method:
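Mutant yeast (mec2-1) grown with compound; growth inhibition relative to vehicle control reported.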

A short description of assay [3]: NCI Yeast Anticancer Drug Screen. Data for the sgs1 mgt1 strain (AID 161).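 Note: 0% = growth of cultures given vehicle only.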 To be noted: S. cerevisiae sgs1 mgt1 strain, at 50.0 µM, stronger effect = higher value. In outline:
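Compounds are added to genetically altered yeast, and growth is compared with cultures given vehicle alone to give percent inhibition.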

A short description of assay [4]: NCI Yeast Anticancer Drug Screen. Data for the cln2 rad14 strain (AID 165).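 Note: 0% = growth equal to vehicle treated cultures.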 To be noted: S. cerevisiae cln2 rad14 strain, at 50.0 µM, stronger effect = higher value. In outline:
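Readout is yeast growth inhibition versus vehicle-treated controls, using a strain with cln2 and rad14 alterations exposed to compound.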

Assay [5] can be described thus: NCI Yeast Anticancer Drug Screen. Data for the bub3 strain (AID 167). To be noted: S. cerevisiae bub3 mutant strain, at 50.0 µM, stronger effect = higher value. In outline: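 Readout: yeast growth inhibition, expressed relative to vehicle-only wells. The test organism is a mutant strain from a panel with lesions in DNA repair or checkpoint genes.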
Assay [6] is described as follows: NCI Yeast Anticancer Drug Screen. Data for the mlh1 rad18 strain (AID 175). Particulars: S. cerevisiae mlh1 rad18 strain growth inhibition; at 50.0 µM; stronger effect = higher value. The gist of the method:
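Genetically defined yeast (DNA repair-deficient) exposed to compounds; growth inhibition determined relative to vehicle.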

`O=C(O)Cc1ccc2ccccc2c1`: the growth inhibition was 6.3% in assay [1]; 13.2% in assay [2]; 20.6% in assay [3]; 3.6% in assay [4]; 0.45% in assay [5]; 48% in assay [6].
On to `O=C(/C=C/c1ccc(O)cc1)OC[C@@H](O)COC1OC(CO)C(O)C(O)C1O` (stereo partly specified), for which the growth inhibition is -5.8% in assay [1]; -5.05% in assay [2]; -4.35% in assay [3]; 6.8% in assay [4]; 8.2% in assay [5]; -3.65% in assay [6].
As to `OC1CC2COCC2CC1O` (stereo unspecified), the growth inhibition is 22.6% in assay [1]; 1.7% in assay [2]; 11.1% in assay [3]; 6.9% in assay [4]; 4.4% in assay [5]; 10% in assay [6].
Regarding `CC(=O)OCCOCN1C(=O)CC(=O)NC1=O`, the growth inhibition in assay [1] is -10.2%; in assay [2] it was -10.6%; in assay [3] it was -4.5%; in assay [4], -5.45%; in assay [5], -22.3%; in assay [6], -30.2%.
On to `O=C(COc1cc(Cl)c(Cl)cc1Cl)Nc1c(Cl)cc(Cl)cc1Cl`, for which the growth inhibition is 2.5% in assay [1]; 5.8% in assay [2]; -2.75% in assay [3]; -18.6% in assay [4]; -2.15% in assay [5]; 22.7% in assay [6].
In the case of `OC[C@@H]1C2CCC([C@@H]1CO)C2(Cc1ccccc1)Cc1ccccc1`, the growth inhibition in assay [1] was 5.9%; in assay [2], 26.9%; in assay [3], 9.45%; in assay [4], -73%; in assay [5], 4.95%; in assay [6], -11.2%.
In the case of `CC(=O)C1=C(C)C2CC3(C)CC(C2(C)C1)C3(C)C` (stereo unspecified), the growth inhibition was 8.45% in assay [1]; -17.1% in assay [2]; -0.95% in assay [3]; 10.6% in assay [4]; -9.75% in assay [5]; -6% in assay [6].
`CCCCCCCCCCCCCCCCCC(=O)CC(=O)OCC`: the growth inhibition in assay [1] was -1.25%; in assay [2], 1.15%; in assay [3], 3.5%; in assay [4] it was 17.9%; in assay [5], -10%; in assay [6], 4.25%.
For `C(=C\c1csnn1)/c1cccnc1`, the growth inhibition in assay [1] was 29.9%; in assay [2] it was -1.95%; in assay [3], 2.05%; in assay [4] it was 6.35%; in assay [5], 9.3%; in assay [6], 5.75%.
For `O=C(O)C(C(=O)O)C(O)c1c2ccccc2cc2ccccc12` (stereo unspecified), the growth inhibition in assay [1] is -10.3%; in assay [2], 16%; in assay [3], -4.35%; in assay [4], -47.6%; in assay [5], 0.6%; in assay [6] it was -1.05%.
As to `O=S1(=O)CCC(Br)c2ccccc21` (stereo unspecified), the growth inhibition in assay [1] is -5%; in assay [2], -0.25%; in assay [3], 0.4%; in assay [4], -38.5%; in assay [5], 8.6%; in assay [6], -12.5%.
On to `CCCCOC(=O)NC(=O)c1cc2cccc(OC)c2oc1=O`, for which the growth inhibition in assay [1] is 17.1%; in assay [2], 21.6%; in assay [3], 14.4%; in assay [4], 14.3%; in assay [5], 14.8%; in assay [6] it was 10.2%.
Regarding `O=C(NCCCC1NC(=O)/C(=C(O)/C=C/C=C/c2ccccc2)C1=O)OCc1ccccc1` (stereo unspecified), the growth inhibition in assay [1] was 38.4%; in assay [2] it was -1.65%; in assay [3], 17.1%; in assay [4], -2.75%; in assay [5] it was 0.25%; in assay [6] it was 21.8%.
As to `CC1=CCS(=O)(=O)C1`, the growth inhibition in assay [1] was 22.4%; in assay [2], 1.55%; in assay [3], 12.2%; in assay [4], 10.3%; in assay [5], -4.1%; in assay [6], 29%.
Take `O=C(CS(=O)(=O)Cc1ccccc1)N1CCOCC1`: the growth inhibition is -9.4% in assay [1]; -13.3% in assay [2]; -6.55% in assay [3]; -3.8% in assay [4]; -3% in assay [5]; -27.5% in assay [6].
Take `CC(=O)OCC1OC(c2ccccc2)C/C(=N/O)C1OC(C)=O` (stereo unspecified): the growth inhibition in assay [1] was 90.8% (active); in assay [2], 98.5% (active); in assay [3] it was 97.8% (active); in assay [4], 96.8% (active); in assay [5] it was 87.8% (active); in assay [6] it was 97.7% (active).
Turning to `C=C(C)C1CCC2(CO)C(O)CC3(C)C(CCC4C5(C)CCC(O)C(C)(C)C5CCC43C)C12` (stereo unspecified), the growth inhibition in assay [1] is 14.5%; in assay [2], 7.45%; in assay [3] it was -8.75%; in assay [4], 2.95%; in assay [5], 15.6%; in assay [6], -6.6%.
For the compound `Clc1cccc(-c2nc3cccc4c3n2Cc2ncccc2-4)c1`, the growth inhibition in assay [1] was -47.8%; in assay [2], -37%; in assay [3], -42.5%; in assay [4], -9.4%; in assay [5], 0.65%; in assay [6] it was -44.4%.
Regarding `CNc1ccc(/C=C/c2ccnc3ccccc23)cc1`, the growth inhibition in assay [1] is 31.2%; in assay [2], 46.2%; in assay [3] it was 68.3%; in assay [4] it was 27.6%; in assay [5], 42.1%; in assay [6], 49.8%.
For the compound `CC(C)C(C)(C)C(N)=O`, the growth inhibition in assay [1] was -4.5%; in assay [2] it was -0.95%; in assay [3], -9.1%; in assay [4], 13.9%; in assay [5], 19.6%; in assay [6] it was 0.95%.
`O=C(C[N+]12CN3CN(CN(C3)C1)C2)c1ccc(-c2ccccc2)cc1`: the growth inhibition in assay [1] was 65.7%; in assay [2], 34.2%; in assay [3] it was 53.2%; in assay [4] it was 21.1%; in assay [5], 39.2%; in assay [6], 45.6%.

For the origin of these results see PubChem BioAssay (NCI).
